Values joined by “and” are separate entries in the source; they are usually repeats but may differ in a detail not shown here. Identical values can stand only once. Inconclusive results are not listed. Where a call stands in place of a potency, no number is given. Active and inactive are the calls of the source. Calls come from the whole dose curve; as a rule, active = well fitted inhibition curve with a large enough effect in the repeat runs; inconclusive = weak or mixed curves; inactive = flat fitted curve, though single readings scatter.
Potency is the fitted concentration of half-maximal effect.

Sequence of Voltage-gated inwardly rectifying potassium channel KCNH2 (Homo sapiens) (Q12809 whole entry, looked up): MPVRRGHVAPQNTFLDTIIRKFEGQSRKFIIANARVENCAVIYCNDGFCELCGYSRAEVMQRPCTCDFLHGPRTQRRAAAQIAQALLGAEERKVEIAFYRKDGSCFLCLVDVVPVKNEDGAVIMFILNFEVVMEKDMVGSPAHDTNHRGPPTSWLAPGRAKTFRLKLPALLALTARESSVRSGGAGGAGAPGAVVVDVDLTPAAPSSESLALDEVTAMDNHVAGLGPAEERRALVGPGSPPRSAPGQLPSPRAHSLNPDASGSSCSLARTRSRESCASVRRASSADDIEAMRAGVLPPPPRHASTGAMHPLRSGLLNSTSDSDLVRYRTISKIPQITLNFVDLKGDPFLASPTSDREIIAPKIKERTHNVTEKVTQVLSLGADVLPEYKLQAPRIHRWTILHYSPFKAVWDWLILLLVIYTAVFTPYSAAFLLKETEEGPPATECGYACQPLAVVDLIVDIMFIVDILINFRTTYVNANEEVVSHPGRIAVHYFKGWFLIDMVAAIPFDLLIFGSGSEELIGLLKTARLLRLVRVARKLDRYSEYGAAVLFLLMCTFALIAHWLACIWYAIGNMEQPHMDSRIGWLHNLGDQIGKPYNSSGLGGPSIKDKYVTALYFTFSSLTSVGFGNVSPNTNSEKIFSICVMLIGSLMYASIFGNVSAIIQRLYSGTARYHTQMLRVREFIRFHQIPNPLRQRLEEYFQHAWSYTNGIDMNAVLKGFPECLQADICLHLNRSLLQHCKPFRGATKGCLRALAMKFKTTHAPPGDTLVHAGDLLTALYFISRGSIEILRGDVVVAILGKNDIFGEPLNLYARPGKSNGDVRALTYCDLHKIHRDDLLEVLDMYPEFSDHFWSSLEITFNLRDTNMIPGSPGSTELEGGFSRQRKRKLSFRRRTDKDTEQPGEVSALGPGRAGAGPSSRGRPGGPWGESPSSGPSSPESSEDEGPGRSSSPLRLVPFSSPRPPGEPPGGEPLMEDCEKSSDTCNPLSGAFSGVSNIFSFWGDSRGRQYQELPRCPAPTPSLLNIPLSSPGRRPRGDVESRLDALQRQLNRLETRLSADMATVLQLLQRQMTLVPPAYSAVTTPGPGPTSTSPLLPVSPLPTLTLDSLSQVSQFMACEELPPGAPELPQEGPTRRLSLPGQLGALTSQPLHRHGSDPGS

The assay has as its target Voltage-gated inwardly rectifying potassium channel KCNH2 (Homo sapiens) (UniProt Q12809). Description: Human Ether-a-go-go-Related Gene (hERG) channel small molecule antagonists: fluorescence cell-based qHTS assay (AID 1671200). Note: nearly all actives have a fitted effect of over 50% in size. To be noted: hERG-U2OS cells, FluxOR thallium flux fluorescence; series mostly up to 76.8 µM. The source says: National Center for Advancing Translational Sciences [NCATS]
U.S. Environmental Protection Agency [EPA]
National Institutes of Environmental Health Sciences [NIEHS]
National Toxicology Program [NTP]
U.S. Food and Drug Administration [FDA]
Mutations in the hERG channel cause Long QT (LQT) syndrome. LQT syndrome is a cardiac disorder which can cause ventricle arrhythmia and sudden death. Additionally, compounds which block the hERG channel can cause acquired LQT syndrome. Several FDA approved drugs have been removed from the market due to their hERG blocking activity. A cell-based hERG channel inhibition assay can be used to screen chemical compounds that inhibit hERG channel. This assay measures hERG channel activity using thallium ions as surrogate ions to measure potassium into the cells.
Tox21 Assay Protocol Summary:
hERG-U2OS cells were resuspended in culture medium and dispensed into 1536-well, black wall/clear-bottom plates at 1000cells/well/3uL using a Multidrop Combi dispenser (Thermo Fisher, Waltham, MA). After plates were incubated at 37 C overnight, 3 uL of Loading Buffer provided by FluxOR II Potassium Ion Channel Assay kit (Thermo, Carlsbad, CA) was added to each well. The assay plates were then incubated at room temperature in the dark for 1h. […] After the assay plates were incubated at room temperature for 10 min, 1 uL of Stimulus Buffer provided by FluxOR II Potassium Ion Channel Assay kit was added into each well and fluorescence intensity (480nm excitation/540nm emission) was continuously measured for 2 min at 1 second intervals using a Functional Drug Screening System (FDSS) 7000EX kinetic plate reader (Hamamatsu, Japan).
A general note: hERG is a cardiac potassium channel; its block is linked to QT prolongation.
Turning to `Cc1ccc(CCl)cc1`, the Potency entry was “inactive”. Take `O=c1ssc(Cl)c1Cl`: the Potency is 49 µM (active).

`O=C(O)C1C2CCC(O2)C1C(=O)O` (stereo not given): the Potency entry was “inactive”. For `CCS(=O)(=O)c1cccnc1S(=O)(=O)NC(=O)Nc1nc(OC)cc(OC)n1` the value was “inactive”; for `CC(Cl)CN(C)C` (stereo not given), “inactive”; for `CN(C)C1CSSSC1`, “inactive”. For `CC(C)CC(C)Nc1ccc(Nc2ccccc2)cc1` (stereo not given) the value was 24.1 µM (active).

As to `Cc1cccc(OP(=O)(Oc2cccc(C)c2)Oc2cccc(C)c2)c1`, the Potency result is “inactive”.

On to `Clc1ccc(-c2ccc(Cl)c(Cl)c2Cl)c(Cl)c1Cl`, for which the Potency result is “inactive”. For `CN(C)C(=S)S` the value was “inactive”. In the case of `CC[C@H](C)[C@H]1O[C@]2(C=C[C@@H]1C)C[C@@H]1C[C@@H](C/C=C(\C)[C@@H](O[C@H]3C[C@H](OC)[C@@H](O[C@H]4C[C@H](OC)[C@@H](O)[C@H](C)O4)[C@H](C)O3)[C@@H](C)/C=C/C=C3\CO[C@@H]4[C@H](O)C(C)=C[C@@H](C(=O)O1)[C@]34O)O2`, the Potency result was “inactive”. For `c1ccc(Nc2ccc3ccccc3c2)cc1` the value was “inactive”; for `Oc1ccc(I)cc1`, “inactive”. For the molecule `CC(C)CC(C)N` (stereo not given), the Potency entry was “inactive”.

As to `c1ccc2cc3c(cc2c1)-c1cccc2cccc-3c12`, the Potency result was “inactive”. Turning to `C[C@]12CC[C@H](O)C[C@H]1CC[C@@H]1[C@@H]2C[C@@H](O)[C@]2(C)[C@@H](C3=CC(=O)OC3)CC[C@]12O`, the Potency entry was “inactive”. For `CCCCCCCCCCCCCCCC[N+](C)(C)C` the value was 16.8 µM (active) and 21.9 µM (active) and 16.9 µM (active); for `CCOC(=O)CC(=O)CCl`, “inactive”. `[Cd+2].[Cl-].[Cl-]`: the Potency entry was “inactive”.

For `O=C(CCCN1CCC2(CC1)C(=O)NCN2c1ccccc1)c1ccc(F)cc1`, the Potency is 1.2 µM (active).

In the case of `COc1ccc(N)cc1N`, the Potency result was “inactive”. For `CCCCCCCCCBr` the value was “inactive”; for `CN(C)S(=O)(=O)N(SC(F)(Cl)Cl)c1ccccc1`, 19.5 µM (active); for `CC(C)(COCC1CO1)COCC1CO1` (stereo not given), “inactive”. As for `CC(C)OC(=S)S`, the Potency entry is “inactive”. For `O=CC(Br)(Br)Br` the value was “inactive”; for `C[C@]12Cc3nonc3C[C@@H]1CC[C@@H]1[C@@H]2CC[C@@]2(C)[C@H]1CC[C@]2(C)O`, “inactive”. Turning to `Cn1[nH]nnc1=S`, the Potency entry was “inactive”. For `BrC(Br)Br` the value was “inactive”; for `CC(C)(c1ccc(O)c(-c2ccccc2)c1)c1ccc(O)c(-c2ccccc2)c1`, “inactive”; for `Cc1cc(C)c(C2=C(OC(=O)CC(C)(C)C)C3(CCCC3)OC2=O)c(C)c1`, “inactive”.

With `CCOP(=S)(OCC)SCS(=O)(=O)CC`, the Potency result was “inactive”.

Turning to `CCN`, the Potency entry was “inactive”.

As for `CCCCOP(=O)(CCCC)OCCCC`, the Potency entry is “inactive”.

Take `CCCCCCCCCCCCBr`: the Potency result is “inactive”. For `CC(=O)c1cc(C(C)(C)C)cc2c1CCC2(C)C` the value was “inactive”; for `Oc1ccccc1Br`, “inactive”; for `ClC(Cl)=C(Cl)Cl`, “inactive”. For `CC(=O)[O-].CC(=O)[O-].[Hg+2]` the value was 6.92 µM (active); for `[Cl][Sn]([c]1ccccc1)([c]1ccccc1)[c]1ccccc1`, 2.08 µM (active).

Source of the values: PubChem BioAssay (Tox21).
